Test results published in PubChem BioAssay AID2391 (Southern Research Specialized Biocontainment Screening …, 2010).
Screen size: about 310,000 compounds; about 410 (0.13%) were called active. Inconclusive results (about 2%) are left out. No rule for the calls is given here. A selection follows. Measured potencies and affinities stand elsewhere.

experiment: RSV antiviral activity via CPE protection, HEp-2 cells, primary 10 µM value included (AID 2391); conditions: RSV-induced CPE inhibition, at 10 µM, stronger effect = higher value

CPE inhibition, inactive:
C/C(CCc1ccccc1)=N\NC(=O)CC(=O)NCCc1ccccc1 1.3%
CCSc1nnc(SCC(=O)N2CCN(C(=O)c3ccco3)CC2)s1 1.6%
Cc1ccc(-c2noc(CCC(=O)NCCc3ccccc3Cl)n2)cc1 15.4%
Cc1ccc(CNC(=O)c2cc3c(=O)n(C)c4ccccc4c3n2C)cc1 0.79%
Cn1c(C(=O)NCC2CCCO2)cc2oc3ccccc3c21 (stereo not drawn) 3.52%
COCCNC(=O)c1cc2oc3ccccc3c2n1C 1.43%
Cn1c(C(=O)NCc2cccs2)cc2c(=O)n(C)c3ccccc3c21 0.91%
Cc1ccc2c(c1)cc(C(=O)N[C@@H](Cc1ccccc1)C(=O)O)n2C 1.38%
CCOc1ccc(CNC(=O)CCn2c(=O)oc3ccccc32)cc1 2.74%
Cc1c(C(=O)NCc2cccs2)oc2ccccc12 6.49%
COc1ccc(CNC(=O)c2cc3c(=O)[nH]c4ccccc4c3n2C)cc1 2.27%
NC(=O)c1ccc(OCC2CCCO2)cc1 (stereo not drawn) 0.89%
Cc1cccc(COCC(CC(C)C)N2CCN(C(=O)c3ccc(C(C)(C)C)cc3)CCC2=O)c1 (stereo not drawn) -2.89%
COCCn1c(-c2ccccc2)nc2oc3ccccc3c(=O)c2c1=O 1.49%
O=C(c1ccccc1Br)N1N=C(c2ccccc2)CC1c1ccccc1F (stereo not drawn) 13.7%
Cc1c(C)c2ccc(OCC(=O)NCc3ccccn3)cc2oc1=O 1.94%
Cc1cc(=O)oc(C)c1C(=O)NCCc1ccccc1 -0.07%
CCC(=O)Nc1sc2c(c1C(=O)OC)CCN(Cc1ccccc1)C2 -0.39%
Cc1ccc(C(CC(=O)O)C2CCOC(C)(C)C2)cc1 (stereo not drawn) 0.31%
c1ccc(Cn2nnc3c(N4CCCC4)ncnc32)cc1 -0.08%
c1ccc(Cn2nnc3c(N4CCOCC4)ncnc32)cc1 1.51%
Cc1nnc2sc(-c3cccc(F)c3)nn2c1=O 0.29%
CC(C)CN1CCN(Cc2cnc(-c3ccc(Cl)cc3)nc2)CC1CCO (stereo not drawn) 19.2%
O=C(Nc1nnc(C2=COCCO2)o1)c1ccc([N+](=O)[O-])cc1 0.76%
CCc1cccc(C)c1NC(=O)C1CC=CCC1C(=O)O (stereo not drawn) -1.43%
O=c1oc(/C=C/c2ccco2)nc2sc3c(c12)CCC3 2.04%
COc1ccc(/C=C/c2nc3sc4c(c3c(=O)o2)CCC4)cc1 2.5%
Cc1ccc(OCC(=O)N2c3ccccc3CC2C)c([N+](=O)[O-])n1 (stereo not drawn) -0.02%
